Source: PubChem BioAssay
Active and inactive are the calls of the source. Unless noted, how the calls were made is not given here.

Experiments:
[1] = resazurin metabolic signal in HepG2 cells – cell-based, resazurin fluorescence, 24 h, PK04 Diversity Set, profiling panel (AID 1172); conditions: HepG2 viability, higher = more signal
[2] = budding yeast growth changes without added modifier – OD600, strain BY4716, 24 h, basal condition, primary screen (AID 1173); conditions: S. cerevisiae BY4716 growth, OD600, 24 h; higher = more signal, called active from +8 up or from −8 down
[3] = viability profiling in MM1S myeloma cells – cell-based, resazurin fluorescence, basal, 24 h, PK04 Diversity Set, profiling panel (AID 1174); conditions: higher = more signal, called active from +8 up or from −8 down;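 further: MM1S multiple myeloma cell line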
[4] = biological target: Dihydroorotate dehydrogenase (quinone), mitochondrial (Plasmodium falciparum (isolate 3D7)) (UniProt Q08210); test: inhibition of P. falciparum DHODH – biochemical, C-terminal His tag, absorbance 600 nm, primary screen (AID 1175); conditions: PfDHODH enzyme, DCIP absorbance 600 nm; higher = more signal, called active from +8 up or from −8 down;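 further: recombinant parasite enzyme with a five histidine tag at its C terminus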
[5] = inhibition of PAO1 biofilm formation – strain PAO1, LB-PBS medium, absorbance 600 nm, primary screen (AID 1176); conditions: P. aeruginosa PAO1 growth/biofilm, A600, 12 h; higher = more signal
[6] = growth modulation of vineyard yeast isolate – strain RM11-1a, OD600, basal, 24 h, primary screen (AID 1177);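 further: cultures grown under basal conditions with no added stressor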; conditions: S. cerevisiae RM11-1a growth, OD600, 24 h; higher = more signal, called active from +8 up or from −8 down
[7] = growth of efflux-deficient E. coli DRC39 – strain DRC39, OD650, 24 h, E. coli filamentation inducers, primary screen (AID 1178);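 further: growth measured as culture turbidity by optical density at 650 nm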; conditions: E. coli DRC39 acrAB, higher = more signal, called active from +8 up or from −8 down
[8] = growth of efflux-deficient E. coli DRC39 – strain DRC39, OD650, 48 h, E. coli filamentation inducers, primary screen (AID 1179);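 further: screen aims at cell division blockers that make cells filament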; conditions: E. coli DRC39 delta-acrAB growth, higher = more signal, called active from +8 up or from −8 down
[9] = viability profiling in RPMI8226 myeloma cells – cell-based, resazurin fluorescence, basal, 24 h, PK04 Diversity Set, profiling panel (AID 1180); conditions: higher = more signal;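 further: RPMI8826 multiple myeloma cell line at 5000 cells per well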
[10] = biological target: E3 ubiquitin-protein ligase XIAP (Homo sapiens) (UniProt P98170); test: small molecules binding XIAP protein – biophysical, small-molecule microarray, fluorescence 635 nm, primary screen (AID 1181); conditions: higher = more signal;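 further: score merges 667 nm emission and signal to noise over triplicate slides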
[11] = tested on: XIP peptide (Xip251-270) binding; test: XIP fragment 251-270 binding compounds – biochemical, small-molecule microarray, fluorescence 635/667 nm, 0.1 µg/mL protein, primary screen (AID 1182); conditions: fluorescent protein binding, 635 nm, higher = more signal, called active from +8 up or from −8 down
[12] = tested on: XIP peptide (Xip251-270); test: compounds binding XIP fragment 251-270 – biochemical, small-molecule microarray, fluorescence 635/667 nm, 0.5 µg/mL protein, primary screen (AID 1183); conditions: fluorescence 635 nm, higher = more signal
[13] = blood-stage malaria parasite viability loss – strain 3D7, DAPI fluorescence, 100 nL, primary screen (AID 1184);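 further: parasites grown inside human red blood cells in medium with human serum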; conditions: P. falciparum 3D7 growth, 3 d, higher = more signal
[14] = biological target: Homeobox protein Hox-A13 (Mus musculus) (UniProt Q62424); test: disruptors of Hoxa13 oligonucleotide interaction – biochemical, fluorescence polarization, labeled oligonucleotide, primary screen (AID 1185); conditions: Hoxa13:DNA binding, 15 min, higher = more signal, called active from +8 up or from −8 down
Sequence of Homeobox protein Hox-A13 (Mus musculus) (Q62424 whole entry, looked up): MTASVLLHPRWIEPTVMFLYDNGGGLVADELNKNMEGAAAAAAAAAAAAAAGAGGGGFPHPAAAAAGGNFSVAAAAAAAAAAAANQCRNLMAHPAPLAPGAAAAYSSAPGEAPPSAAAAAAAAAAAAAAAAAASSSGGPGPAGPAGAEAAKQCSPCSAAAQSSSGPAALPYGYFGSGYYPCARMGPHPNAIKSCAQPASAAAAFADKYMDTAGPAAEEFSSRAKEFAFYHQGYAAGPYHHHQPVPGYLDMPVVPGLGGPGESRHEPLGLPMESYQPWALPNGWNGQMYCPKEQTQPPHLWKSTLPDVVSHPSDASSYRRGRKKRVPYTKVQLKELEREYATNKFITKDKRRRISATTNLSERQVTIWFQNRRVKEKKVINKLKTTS

Sequence of E3 ubiquitin-protein ligase XIAP (Homo sapiens) (P98170 whole entry, looked up, the tested form may be a part): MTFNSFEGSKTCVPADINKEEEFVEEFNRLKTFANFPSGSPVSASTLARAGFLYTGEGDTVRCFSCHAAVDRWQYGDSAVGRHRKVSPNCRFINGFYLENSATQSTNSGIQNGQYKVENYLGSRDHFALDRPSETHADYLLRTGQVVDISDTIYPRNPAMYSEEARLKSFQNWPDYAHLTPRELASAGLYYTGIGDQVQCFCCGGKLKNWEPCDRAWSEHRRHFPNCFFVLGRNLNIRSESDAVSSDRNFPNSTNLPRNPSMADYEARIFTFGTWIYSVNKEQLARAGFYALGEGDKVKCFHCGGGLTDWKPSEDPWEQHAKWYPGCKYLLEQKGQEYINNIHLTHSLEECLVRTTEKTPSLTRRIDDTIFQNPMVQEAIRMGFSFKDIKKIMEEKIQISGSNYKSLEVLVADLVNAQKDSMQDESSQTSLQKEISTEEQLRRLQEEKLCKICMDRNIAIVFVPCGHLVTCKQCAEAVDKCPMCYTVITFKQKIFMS
Sequence of Dihydroorotate dehydrogenase (quinone), mitochondrial (Plasmodium falciparum (isolate 3D7)) (Q08210 whole entry, looked up): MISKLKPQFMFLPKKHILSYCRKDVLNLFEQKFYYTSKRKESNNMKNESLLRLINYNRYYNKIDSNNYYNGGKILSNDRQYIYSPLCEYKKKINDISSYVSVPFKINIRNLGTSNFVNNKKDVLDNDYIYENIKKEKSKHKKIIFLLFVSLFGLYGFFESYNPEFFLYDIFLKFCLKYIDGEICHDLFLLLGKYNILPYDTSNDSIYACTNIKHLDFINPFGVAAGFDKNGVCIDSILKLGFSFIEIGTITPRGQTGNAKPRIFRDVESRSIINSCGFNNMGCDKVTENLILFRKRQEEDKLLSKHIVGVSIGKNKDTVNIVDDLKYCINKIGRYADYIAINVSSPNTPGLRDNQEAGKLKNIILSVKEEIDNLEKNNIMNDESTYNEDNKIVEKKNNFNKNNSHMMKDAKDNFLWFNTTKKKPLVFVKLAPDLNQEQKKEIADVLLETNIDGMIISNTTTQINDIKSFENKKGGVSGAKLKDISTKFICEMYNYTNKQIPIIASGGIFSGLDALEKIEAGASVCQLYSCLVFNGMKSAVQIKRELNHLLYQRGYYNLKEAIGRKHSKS

Structure (SMILES)	z-score [1]	z-score [2]	z-score [3]	composite z-score [4]	z-score [5]	z-score [6]	z-score [7]	z-score [8]	z-score [9]	composite z-score [10]	composite z-score [11]	composite z-score [12]	z-score [13]	z-score [14]
CO[C@@H]1COC(=O)CC=C[C@@H](C)COC(=O)[C@H](COCc2ccccc2)NC(=O)CC=C[C@H]1C	-0.466	-0.591 (inactive)	0.579 (inactive)	0.777 (inactive)	-0.969 (inactive)	0.158 (inactive)	0.489 (inactive)	-0.0248 (inactive)	0.783	0.122	0.0912 (inactive)	-0.453	-1.02	-0.119 (inactive)
CCN1C(=O)[C@H]2[C@H]3[C@H](O)[C@H](O)CC(=NOCc4ccccc4)[C@@H]3CC[C@H]2C1=O	-0.113	-1.73 (inactive)	-2.61 (inactive)	-2.05 (inactive)	0.659 (inactive)	-2.27 (inactive)	-0.717 (inactive)	-0.353 (inactive)	-1.89	-0.0302	-0.161 (inactive)	0.465	-0.165	0.697 (inactive)
COC(=O)[C@H](C)NC(=O)CCC1CC(OC(=O)NCCc2ccc(F)cc2)CC2(CCCC(COC(=O)NCCc3ccc(Cl)cc3)O2)O1 (stereo partly drawn)	0.315	0.592 (inactive)	0.349 (inactive)	-0.532 (inactive)	0.45 (inactive)	0.825 (inactive)	0.718 (inactive)	0.942 (inactive)	0.761	-0.0918	0.503 (inactive)	0.729	-1.5	-2.44 (inactive)
COC(=O)[C@H](C)NC(=O)CCC1CC(OC(=O)NCc2cccc3ccccc23)CC2(CCCC(COC(=O)NCCc3ccc(Cl)cc3)O2)O1 (stereo partly drawn)	0.788	-0.0765 (inactive)	0.319 (inactive)	-0.473 (inactive)	-0.61 (inactive)	-0.425 (inactive)	-0.0798 (inactive)	0.687 (inactive)	0.413	-0.0718	-0.0057 (inactive)	0.204	-1.79	-1.77 (inactive)
CC(=O)C[C@H](O)[C@@H](NC(=O)OC(C)(C)C)C(C)C	-0.519	-1.33 (inactive)	0.481 (inactive)	-3.13 (inactive)	0.0494 (inactive)	-0.407 (inactive)	-1.86 (inactive)	-1.1 (inactive)	-0.228	-0.195	-0.0306 (inactive)	-0.161	-1.24	0.787 (inactive)
CCOC(=O)[C@H](CC(C)C)NC(=O)CCC1CC(OC(=O)NCCc2ccc(F)cc2)CC2(CCCC(COC(=O)NCc3ccccc3)O2)O1 (stereo partly drawn)	-0.816	-0.849 (inactive)	0.409 (inactive)	-2.24 (inactive)	-0.613 (inactive)	-0.0385 (inactive)	-0.221 (inactive)	-0.565 (inactive)	0.185	-0.0333	0.137 (inactive)	0.461	-2.06	-7.01 (inactive)
CC(C)=NOCc1cccc(-c2cc(-c3ccccc3)no2)c1	-0.714	0.671 (inactive)	-0.862 (inactive)	-0.502 (inactive)	0.475 (inactive)	-0.39 (inactive)	1.19 (inactive)	-1.41 (inactive)	-0.975	-0.288	1.13 (inactive)	0.326	2.06	0.515 (inactive)
CO[C@H]1COC(=O)CC=C[C@H](C)[C@@H](NS(=O)(=O)c2ccc(C)cc2)COC(=O)CC=C[C@@H]1C	0.55	-1.66 (inactive)	-0.31 (inactive)	-2.98 (inactive)	-0.573 (inactive)	-4.14 (inactive)	-0.721 (inactive)	-1.03 (inactive)	-0.203	-0.255	-0.116 (inactive)	0.0878	-0.648	1.31 (inactive)
C=CC[C@@H]1C=C[C@H](ON=C(C)CCN2CCc3nc(CC)c(CC)cc3C2)[C@@H](CO)O1	-0.127	-0.392 (inactive)	-0.439 (inactive)	-1.29 (inactive)	-0.0417 (inactive)	0.189 (inactive)	0.0116 (inactive)	0.138 (inactive)	-0.639	0.0178	0.0621 (inactive)	-0.0738	-0.163	-5.51 (inactive)
CCN1C(=O)[C@H]2[C@H]3[C@H](O)C=CC(=O)[C@@H]3CC[C@H]2C1=O	0.384	-0.067 (inactive)	0.442 (inactive)	-0.28 (inactive)	-0.519 (inactive)	0.197 (inactive)	0.484 (inactive)	0.205 (inactive)	-0.194	-0.133	-0.638 (inactive)	-0.0737	1.02	0.116 (inactive)
CC(=O)OC[C@H]1O[C@H](CC=NOC[C@@H](C)[C@H](OCc2ccccc2)C(C)C)C=C[C@@H]1OC(C)=O	0.643	0.904 (inactive)	-0.473 (inactive)	-0.298 (inactive)	0.0738 (inactive)	-0.0321 (inactive)	0.204 (inactive)	0.193 (inactive)	0.692	-0.0571	-0.655 (inactive)	-0.303	-0.46	-5.81 (inactive)
CC(=O)OC[C@H]1O[C@H](CCON=C(C)CCN2CCc3nc(-c4ccccc4)c(-c4ccccc4)cc3C2)C=C[C@@H]1OC(C)=O	0.0962	-0.0567 (inactive)	-0.91 (inactive)	-0.439 (inactive)	0.441 (inactive)	-0.64 (inactive)	0.304 (inactive)	-0.545 (inactive)	0.28	0.275	0.583 (inactive)	-0.0332	-0.697	-4.36 (inactive)
COC(=O)[C@H](C)NC(=O)CCC1CC(OC(=O)NCc2cccc3ccccc23)CC2(CCCC(COC(=O)NCC3CCCCC3)O2)O1 (stereo partly drawn)	1.14	-0.201 (inactive)	0.486 (inactive)	-0.533 (inactive)	-0.127 (inactive)	0.617 (inactive)	0.0476 (inactive)	-0.399 (inactive)	1.23	-0.02	0.0034 (inactive)	0.689	-1.96	-2.34 (inactive)
CC(CCN1CCc2nc(-c3ccccc3)c(-c3ccccc3)cc2C1)=NOC(C)CN1CCCCc2nc(C)c(C)cc21 (stereo not drawn)	-0.0429	-2.52 (inactive)	-1.07 (inactive)	0.187 (inactive)	0.347 (inactive)	-0.609 (inactive)	0.789 (inactive)	-0.702 (inactive)	-0.747	-0.0651	0.685 (inactive)	0.312	0.0201	-4.25 (inactive)
O=C1[C@H]2[C@H]3[C@H](O)[C@H](O)CC(=NOC[C@@H](O)COCc4ccco4)[C@@H]3CC[C@H]2C(=O)N1c1ccc(F)cc1F	0.883	-0.374 (inactive)	0.995 (inactive)	-0.564 (inactive)	-1.45 (inactive)	-0.247 (inactive)	0.0718 (inactive)	0.264 (inactive)	1.15	-0.37	-0.233 (inactive)	-0.103	-0.561	-4.05 (inactive)
COc1ccc(O[C@H]2C=C[C@@H](c3ccccc3)O[C@@H]2COC(=O)CCC(C)=NO[C@H](C)c2cn([C@@H]3COC[C@H]3O)nn2)cc1	0.896	-0.419 (inactive)	-0.191 (inactive)	-4.78 (inactive)	-0.467 (inactive)	-0.572 (inactive)	-1.09 (inactive)	-0.033 (inactive)	0.18	-0.138	0.0628 (inactive)	0.596	-1.52	-6.96 (inactive)
CC(CCN1CCc2nc(-c3ccccc3)c(-c3ccccc3)cc2C1)=NO[C@H](C)c1cn([C@@H]2COC[C@H]2O)nn1	-0.233	-0.799 (inactive)	-0.869 (inactive)	-0.0119 (inactive)	0.408 (inactive)	-0.462 (inactive)	0.532 (inactive)	0.705 (inactive)	-0.639	0.063	-0.378 (inactive)	0.175	0.429	-5.45 (inactive)
COc1ccc(O[C@H]2C=C[C@@H](c3ccccc3)O[C@@H]2COC(=O)CCC(C)=NOC[C@@H](C)[C@H](OCc2ccccc2)C(C)C)cc1	0.85	0.445 (inactive)	0.24 (inactive)	-0.926 (inactive)	-0.598 (inactive)	0.659 (inactive)	0.394 (inactive)	-0.9 (inactive)	0.0668	0.552	0.294 (inactive)	-0.794	-0.925	-0.43 (inactive)
C=COC[C@H]1CN2[C@@H](CC[C@@H](C)[C@@H]2c2ccc(Br)cc2)C(=O)O1	0.524	-3.11 (inactive)	0.255 (inactive)	-0.613 (inactive)	0.523 (inactive)	-2.06 (inactive)	0.0556 (inactive)	-0.848 (inactive)	-0.555	-0.209	0.299 (inactive)	0.719	0.0315	-2.37 (inactive)
O=C(NN=C1C[C@@H](O)[C@@H](O)[C@@H]2[C@@H]3C(=O)N(c4ccc(F)cc4F)C(=O)[C@@H]3CC[C@@H]12)OCc1ccccc1	0.801	0.207 (inactive)	0.442 (inactive)	-0.192 (inactive)	-1.09 (inactive)	1.01 (inactive)	0.502 (inactive)	0.873 (inactive)	0.508	-0.27	-0.269 (inactive)	0.159	0.823	-1.72 (inactive)
CC(C)CON=C1C[C@@H](O)[C@@H](O)[C@@H]2[C@@H]3C(=O)N([C@@H](C)c4ccccc4)C(=O)[C@@H]3CC[C@H]12	0.0096	-1.45 (inactive)	-0.0393 (inactive)	-0.0804 (inactive)	0.07 (inactive)	0.351 (inactive)	0.595 (inactive)	0.675 (inactive)	0.333	-0.166	-0.0093 (inactive)	0.402	0.529	0.0364 (inactive)
C[C@@H](c1ccccc1)N1C(=O)[C@H]2[C@H]3[C@H](O)[C@H](O)CC(=NOC[C@@H](O)COCc4ccco4)[C@@H]3CC[C@H]2C1=O	-0.52	0.984 (inactive)	-0.422 (inactive)	0.407 (inactive)	0.176 (inactive)	0.819 (inactive)	-0.892 (inactive)	-0.41 (inactive)	0.2	-0.131	-0.201 (inactive)	-0.287	-0.842	-1.25 (inactive)
